# Reference: the supplement of paper PMC9177965
# How the values were obtained:
# [1] = tested on: HT29 RNF43 G659fs (RNF43 659mut, CRISPR-edited); assay: cell viability activity relative to DMSO (negative = inhibition); higher = more viable cells (less growth inhibition); settings: 5 µM; 96 h
# Description: (§1)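 Broad Repurposing Library primary screen at a single dose of 5 uM. HT29 sg-Ctrl and HT29 RNF43 G659fs CRISPR-edited isogenic cells were seeded at 2500 cells/well in 384-well plates in duplicate and treated for 96 h. Viability was read by CellTiter-Glo and reported as % activity relative to DMSO, with MG132 as the positive control (negative = growth inhibition).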
# [2] = tested on: HT29 sg-Ctrl (RNF43 wildtype); assay: as above; settings: 5 µM; 96 h
# Description: as §1
SMILES,cell viability activity [1] [%],cell viability activity [2] [%]
Nc1c2ccccc2nc2ccccc12,-86.1,-86.8
Cc1ccc(C)c(OCCCC(C)(C)C(=O)O)c1,-30,-39.7
CC(=O)NCC(=O)N1[C@@H]2CC[C@H]1c1ccc(Nc3ncc(C(F)(F)F)c(NC4CCC4)n3)cc12,-41.1,-44.1
Cc1cc(O)c(-c2ccc([C@@H](C)CN)cc2)c2c1[nH]c(=O)c1sccc12,-92.6,-92.7
O=C(CCCCCN1C(=O)c2cccc3cccc(c23)C1=O)NO,-79.1,-71.7
COc1cc2c(Oc3ccc(NC(=O)C4(C(=O)Nc5ccc(F)cc5)CC4)cc3F)ccnc2cc1OCCCN1CCOCC1,-92.2,-37.8
Nc1ccn([C@@H]2O[C@H](CO)[C@@H](O)C2(F)F)c(=O)n1,-63.6,-67.1
Cn1cncc1[C@@](N)(c1ccc(Cl)cc1)c1ccc2c(c1)c(-c1cccc(Cl)c1)cc(=O)n2C,-30.6,-33.3
C[C@@H](C(=O)O)c1ccc(-c2ccccc2)c(F)c1,-68.9,-70.3
COc1ncc(-c2ccc3nccc(-c4ccnnc4)c3c2)cc1NS(=O)(=O)c1ccc(F)cc1F,-93.8,-89.3
Nc1ncn([C@@H]2O[C@H](CO)[C@@H](O)[C@H]2O)c(=O)n1,-24.4,-7.11
Cn1cnc2c(F)c(Nc3ccc(Br)cc3F)c(C(=O)NOCCO)cc21,-75.9,-82.9
Nc1nc(Nc2ccc3c(c2)CCC(N2CCCC2)CC3)nn1-c1cc2c(nn1)-c1ccccc1CCC2 (configuration not stated),-28.9,-31.9
Cc1ccc(C(=O)Nc2ccc(CN3CCN(C)CC3)c(C(F)(F)F)c2)cc1C#Cc1cnc2cccnn12,-86.7,-78.4
O=C(O)c1ccc[n+]([O-])c1,-66,-67.1
O=C1C(Cl)=C(NCCN2CCOCC2)C(=O)c2ncccc21,-46.3,-94.7

SMILES,cell viability activity [1] [%],cell viability activity [2] [%]
CN(C)CCOc1ccc(-c2nc(-c3ccc4c(c3)CC/C4=N\O)c(-c3ccncc3)[nH]2)cc1,-28.5,-37.9
C[C@@H](CN1CC(=O)NC(=O)C1)N1CC(=O)NC(=O)C1,-48.1,-44.6
CCN1CCC[C@H]1CNC(=O)c1c(OC)ccc(Br)c1OC,-49.5,-38.6
COc1cccc(OCCCN)c1-c1cc(Nc2cnc(C#N)cn2)n[nH]1,-78.2,-86.9
CCOC(=O)[C@H](Cc1ccccc1)NC(=O)c1cc(Cl)c(OCCN2CCN(C)CC2)c(Cl)c1O,-34,-41.2
O=C1c2c(O)ccc(O)c2C(=O)c2c(NCCNCCO)ccc(NCCNCCO)c21,-100,-99.7
O=C(NO)c1cnc(N2CCN(S(=O)(=O)c3ccc4ccccc4c3)CC2)nc1,-64.4,-48.5
NC1(c2ccc(-c3nc4ccn5c(=O)[nH]nc5c4cc3-c3ccccc3)cc2)CCC1,-42.7,-39.4
CN(C)/N=N/c1[nH]cnc1C(N)=O,-31.5,-26.5
CN1CCC(CNc2ccc3ncc(-c4cccc(OC(F)(F)F)c4)n3n2)CC1,-53,-52.2
O=[N+]([O-])c1ccccc1S(=O)(=O)NCC1CCC(CNCC2CCc3ccccc3C2)CC1 (configuration not stated),-63.8,-61.4
O=C(O)[C@]1(Cc2cccc(Nc3nccs3)n2)CC[C@@H](Oc2cccc(Cl)c2F)CC1,-24.5,-24.6
CN(C)C(=S)SC(=S)N(C)C,-30.9,-29.9
Cc1nc(C#Cc2ccnc(Cl)c2)c(C)n1-c1ccc(OC(F)(F)F)cc1,-25.5,-18.5
CCN(CC)CCOc1ccc(C(=C(Cl)c2ccccc2)c2ccccc2)cc1,-98.4,-97.9
